Common to all, as to test: DAPPL (digital affinity profiling via proximity ligation, sequencing); 10 mM Tris-HCl pH 7.5, 50 mM NaCl, 1 mM DTT, 4% glycerol, room temperature, 30 min; GST-TFs on glutathione beads, 16-mer random dsDNA library, 0.1% formaldehyde crosslink after washing; high values mean tight binding
In one experiment the target is T1, FEV (Homo sapiens, UniProt Q99581 1-238).
T1 sequence: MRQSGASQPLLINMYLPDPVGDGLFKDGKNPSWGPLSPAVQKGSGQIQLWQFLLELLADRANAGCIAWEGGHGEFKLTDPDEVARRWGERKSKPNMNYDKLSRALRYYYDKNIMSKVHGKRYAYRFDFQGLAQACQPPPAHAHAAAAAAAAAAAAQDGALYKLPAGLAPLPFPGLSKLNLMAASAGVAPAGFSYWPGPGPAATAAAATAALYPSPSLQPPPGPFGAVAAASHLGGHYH
The following applies: protein: recombinant; tags: N-terminal GST; dsDNA, one strand shown. In short, it runs like this: (§1)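 Human transcription factors were made in yeast as GST fusions, captured on glutathione beads and barcoded with DNA. With a tag-only sample included, the pool was incubated with 200 nmole of a random double-stranded 16-mer DNA library in Tris/NaCl/DTT/glycerol buffer at room temperature for 30 min, then crosslinked with 0.1% formaldehyde after washing, ligated by proximity, amplified and sequenced. For binding signal, each hexamer's read frequency for a factor is divided by its frequency for the tag-only sample.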

A further experiment deals with ETV5 (Homo sapiens, UniProt P41161 1-510). The following applies: protein: recombinant; tags: N-terminal GST; dsDNA, one strand shown. A digest of the protocol: as §1
For a further experiment, the target named is HSF1 (Homo sapiens, UniProt Q00613 1-529). The following applies: protein: recombinant; tags: N-terminal GST; chain copies: 3; dsDNA, one strand shown. In short, it runs like this: as §1
The target of the next experiment is T2, SPIC (Homo sapiens, UniProt Q8N5J4 1-248).
T2 sequence: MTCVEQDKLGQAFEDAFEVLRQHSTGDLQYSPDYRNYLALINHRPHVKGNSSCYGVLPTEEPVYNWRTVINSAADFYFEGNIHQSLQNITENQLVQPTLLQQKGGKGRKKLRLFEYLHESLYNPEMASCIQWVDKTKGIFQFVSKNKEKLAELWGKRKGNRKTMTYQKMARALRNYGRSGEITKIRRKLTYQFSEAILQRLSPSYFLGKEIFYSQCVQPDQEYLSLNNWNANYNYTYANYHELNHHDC
To be noted: protein: recombinant; tags: N-terminal GST; dsDNA, one strand shown. In short, it runs like this: as §1

For the next experiment, the target named is ELF4 (Homo sapiens, UniProt Q99607 1-663). To be noted: protein: recombinant; tags: N-terminal GST; dsDNA, one strand shown. In short, it runs like this: as §1
The target of another experiment is T3, ELK4 (Homo sapiens, UniProt P28324-2 1-405).
T3 sequence: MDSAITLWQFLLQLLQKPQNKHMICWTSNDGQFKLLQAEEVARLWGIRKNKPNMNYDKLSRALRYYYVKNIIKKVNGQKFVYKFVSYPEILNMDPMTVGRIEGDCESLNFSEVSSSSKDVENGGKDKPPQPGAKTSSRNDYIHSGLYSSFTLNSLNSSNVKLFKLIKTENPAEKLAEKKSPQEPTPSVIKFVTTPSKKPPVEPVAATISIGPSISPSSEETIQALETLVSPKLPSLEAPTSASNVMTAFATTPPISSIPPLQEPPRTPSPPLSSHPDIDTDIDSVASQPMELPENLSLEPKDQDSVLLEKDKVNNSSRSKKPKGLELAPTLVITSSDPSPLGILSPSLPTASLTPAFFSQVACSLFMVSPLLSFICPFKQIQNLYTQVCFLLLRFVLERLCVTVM
The following applies: protein: recombinant; tags: N-terminal GST; dsDNA, one strand shown. In short, it runs like this: as §1

A further experiment concerns the target T4, ETV2 (Homo sapiens, UniProt O00321 1-342).
T4 sequence: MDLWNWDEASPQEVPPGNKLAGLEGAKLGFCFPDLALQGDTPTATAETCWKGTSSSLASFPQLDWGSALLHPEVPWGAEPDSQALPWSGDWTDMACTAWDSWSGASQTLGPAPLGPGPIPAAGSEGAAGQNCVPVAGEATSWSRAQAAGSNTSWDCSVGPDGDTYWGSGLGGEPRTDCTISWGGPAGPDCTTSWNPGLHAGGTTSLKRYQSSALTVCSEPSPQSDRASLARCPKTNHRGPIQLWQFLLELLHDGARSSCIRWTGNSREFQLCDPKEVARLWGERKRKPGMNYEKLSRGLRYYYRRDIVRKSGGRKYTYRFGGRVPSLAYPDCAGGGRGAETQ
To be noted: protein: recombinant; tags: N-terminal GST; dsDNA, one strand shown. In short, it runs like this:
as §1

A further experiment concerns the target T5, ELF3 (Homo sapiens, UniProt P78545 1-371).
T5 sequence: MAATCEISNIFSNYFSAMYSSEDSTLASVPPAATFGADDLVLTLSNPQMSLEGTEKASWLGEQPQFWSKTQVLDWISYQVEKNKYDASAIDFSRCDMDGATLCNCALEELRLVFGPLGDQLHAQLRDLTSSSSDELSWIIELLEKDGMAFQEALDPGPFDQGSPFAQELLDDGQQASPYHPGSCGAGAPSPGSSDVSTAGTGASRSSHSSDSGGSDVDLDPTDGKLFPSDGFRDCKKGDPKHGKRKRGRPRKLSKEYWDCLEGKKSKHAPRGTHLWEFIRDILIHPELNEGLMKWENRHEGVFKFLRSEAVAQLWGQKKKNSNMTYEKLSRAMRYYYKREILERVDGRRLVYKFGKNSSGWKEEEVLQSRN
The following applies: protein: recombinant; tags: N-terminal GST; dsDNA, one strand shown. A digest of the protocol: as §1

The target in another experiment is CRX (Homo sapiens, UniProt O43186 1-299). To be noted: protein: recombinant; tags: N-terminal GST; dsDNA, one strand shown. In short, it runs like this:
as §1

Another experiment has as its target ETV1 (Homo sapiens, UniProt P50549 1-477). To be noted: protein: recombinant; tags: N-terminal GST; dsDNA, one strand shown. A digest of the protocol: as §1
A further experiment deals with T6, ERF (Homo sapiens, UniProt P50548 1-548).
T6 sequence: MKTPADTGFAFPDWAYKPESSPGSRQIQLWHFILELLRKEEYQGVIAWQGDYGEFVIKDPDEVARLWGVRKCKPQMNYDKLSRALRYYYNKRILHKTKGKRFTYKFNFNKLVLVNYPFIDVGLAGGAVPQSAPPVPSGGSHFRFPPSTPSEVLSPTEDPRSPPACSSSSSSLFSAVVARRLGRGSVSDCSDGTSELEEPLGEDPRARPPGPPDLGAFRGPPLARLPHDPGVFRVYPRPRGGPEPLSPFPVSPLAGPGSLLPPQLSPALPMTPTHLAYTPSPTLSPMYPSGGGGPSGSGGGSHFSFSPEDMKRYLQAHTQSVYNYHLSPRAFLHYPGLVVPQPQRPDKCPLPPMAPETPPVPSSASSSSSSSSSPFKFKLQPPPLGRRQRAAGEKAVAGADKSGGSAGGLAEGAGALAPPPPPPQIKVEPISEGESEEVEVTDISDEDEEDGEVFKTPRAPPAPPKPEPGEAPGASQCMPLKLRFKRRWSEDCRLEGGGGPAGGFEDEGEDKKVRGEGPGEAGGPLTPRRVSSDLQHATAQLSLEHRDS
The following applies: protein: recombinant; tags: N-terminal GST; dsDNA, one strand shown. In short, it runs like this: as §1

In a further experiment the target is T7, ETV3L (Homo sapiens, UniProt Q6ZN32 1-361).
T7 sequence: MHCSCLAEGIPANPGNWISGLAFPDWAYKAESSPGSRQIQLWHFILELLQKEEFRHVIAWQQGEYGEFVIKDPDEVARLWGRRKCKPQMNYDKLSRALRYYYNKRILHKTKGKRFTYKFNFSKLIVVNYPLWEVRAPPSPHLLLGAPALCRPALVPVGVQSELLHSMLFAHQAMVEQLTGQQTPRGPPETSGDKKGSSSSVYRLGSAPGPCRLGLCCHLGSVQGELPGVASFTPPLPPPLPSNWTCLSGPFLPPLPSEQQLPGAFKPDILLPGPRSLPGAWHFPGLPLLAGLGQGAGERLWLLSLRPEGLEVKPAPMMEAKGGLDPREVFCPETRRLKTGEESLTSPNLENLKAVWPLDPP
To be noted: protein: recombinant; tags: N-terminal GST; dsDNA, one strand shown. A digest of the protocol: as §1

A further experiment addresses T8, ETS2 (Homo sapiens, UniProt P15036 1-469).
T8 sequence: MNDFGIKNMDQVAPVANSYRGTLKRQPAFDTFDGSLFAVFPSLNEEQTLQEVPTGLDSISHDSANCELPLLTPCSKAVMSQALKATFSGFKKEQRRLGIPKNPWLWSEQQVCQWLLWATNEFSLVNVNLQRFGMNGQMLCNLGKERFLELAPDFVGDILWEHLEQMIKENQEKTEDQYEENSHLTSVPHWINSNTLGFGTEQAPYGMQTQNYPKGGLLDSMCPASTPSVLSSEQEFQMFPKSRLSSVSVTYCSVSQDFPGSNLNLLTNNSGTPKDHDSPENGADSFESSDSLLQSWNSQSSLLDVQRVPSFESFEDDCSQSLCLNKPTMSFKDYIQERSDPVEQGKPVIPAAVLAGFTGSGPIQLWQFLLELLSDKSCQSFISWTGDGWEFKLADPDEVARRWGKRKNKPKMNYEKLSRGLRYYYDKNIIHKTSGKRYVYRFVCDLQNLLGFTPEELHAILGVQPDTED
The following applies: protein: recombinant; tags: N-terminal GST; dsDNA, one strand shown. In short, it runs like this:
as §1

Another experiment concerns the target T9, SPDEF (Homo sapiens, UniProt O95238 1-335).
T9 sequence: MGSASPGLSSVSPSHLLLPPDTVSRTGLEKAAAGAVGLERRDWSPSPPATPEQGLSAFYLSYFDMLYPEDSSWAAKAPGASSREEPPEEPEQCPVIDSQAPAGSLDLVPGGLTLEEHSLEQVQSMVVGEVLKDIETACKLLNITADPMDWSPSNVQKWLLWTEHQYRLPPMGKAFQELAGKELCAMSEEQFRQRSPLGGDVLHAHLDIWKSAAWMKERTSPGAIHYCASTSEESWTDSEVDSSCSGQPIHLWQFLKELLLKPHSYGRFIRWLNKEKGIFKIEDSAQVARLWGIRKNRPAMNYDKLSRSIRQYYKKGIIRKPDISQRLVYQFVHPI
To be noted: protein: recombinant; tags: N-terminal GST; dsDNA, one strand shown. A digest of the protocol:
as §1

The next experiment concerns the target T10, ETV7 (Homo sapiens, UniProt Q9Y603 1-341).
T10 sequence: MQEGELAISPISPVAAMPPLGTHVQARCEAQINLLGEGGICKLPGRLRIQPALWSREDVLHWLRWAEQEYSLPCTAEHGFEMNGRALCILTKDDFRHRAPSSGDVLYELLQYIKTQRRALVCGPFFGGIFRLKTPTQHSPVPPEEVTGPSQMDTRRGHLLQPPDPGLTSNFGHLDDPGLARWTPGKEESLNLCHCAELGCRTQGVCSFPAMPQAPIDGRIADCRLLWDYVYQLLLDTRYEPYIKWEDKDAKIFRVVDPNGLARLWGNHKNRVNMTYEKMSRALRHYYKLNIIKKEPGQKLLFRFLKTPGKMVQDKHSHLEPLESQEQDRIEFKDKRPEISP
To be noted: protein: recombinant; tags: N-terminal GST; dsDNA, one strand shown. A digest of the protocol:
as §1

The next experiment addresses T11, ELF5 (Homo sapiens, UniProt Q9UKW6-2 1-255).
T11 sequence: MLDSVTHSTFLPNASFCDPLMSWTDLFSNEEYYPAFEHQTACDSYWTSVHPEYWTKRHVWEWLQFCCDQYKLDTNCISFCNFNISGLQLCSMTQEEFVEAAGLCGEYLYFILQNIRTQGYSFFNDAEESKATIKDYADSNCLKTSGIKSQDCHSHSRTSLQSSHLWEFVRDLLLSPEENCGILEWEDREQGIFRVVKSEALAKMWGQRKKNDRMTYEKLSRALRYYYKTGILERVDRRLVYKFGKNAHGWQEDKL
To be noted: protein: recombinant; tags: N-terminal GST; dsDNA, one strand shown. In short, it runs like this:
as §1

The target of another experiment is T12, ETV3 (Homo sapiens, UniProt P41162-2 1-143).
T12 sequence: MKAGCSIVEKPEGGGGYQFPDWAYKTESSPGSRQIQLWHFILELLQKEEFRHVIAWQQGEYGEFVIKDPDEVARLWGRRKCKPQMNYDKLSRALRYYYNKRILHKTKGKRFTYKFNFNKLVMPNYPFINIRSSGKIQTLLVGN
To be noted: protein: recombinant; tags: N-terminal GST; dsDNA, one strand shown. A digest of the protocol: as §1

A further experiment addresses ETV6 (Homo sapiens, UniProt P41212 1-452). To be noted: protein: recombinant; tags: N-terminal GST; dsDNA, one strand shown. A digest of the protocol: as §1

Chain of HSF1 (Q00613 whole entry): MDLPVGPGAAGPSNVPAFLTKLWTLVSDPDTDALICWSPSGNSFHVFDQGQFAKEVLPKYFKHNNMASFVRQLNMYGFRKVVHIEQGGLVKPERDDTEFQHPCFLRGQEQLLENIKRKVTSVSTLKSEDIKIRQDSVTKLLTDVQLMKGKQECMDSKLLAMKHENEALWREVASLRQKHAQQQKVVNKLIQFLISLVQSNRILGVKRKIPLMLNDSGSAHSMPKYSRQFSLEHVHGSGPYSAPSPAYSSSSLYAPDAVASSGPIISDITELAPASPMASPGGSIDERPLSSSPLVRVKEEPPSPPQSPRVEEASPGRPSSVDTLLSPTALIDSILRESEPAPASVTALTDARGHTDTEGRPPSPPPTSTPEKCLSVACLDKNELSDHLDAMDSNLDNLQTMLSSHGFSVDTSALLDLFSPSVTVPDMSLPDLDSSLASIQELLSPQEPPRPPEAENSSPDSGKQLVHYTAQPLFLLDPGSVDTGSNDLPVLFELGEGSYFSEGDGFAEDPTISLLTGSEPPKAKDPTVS
Chain of CRX (O43186 whole entry): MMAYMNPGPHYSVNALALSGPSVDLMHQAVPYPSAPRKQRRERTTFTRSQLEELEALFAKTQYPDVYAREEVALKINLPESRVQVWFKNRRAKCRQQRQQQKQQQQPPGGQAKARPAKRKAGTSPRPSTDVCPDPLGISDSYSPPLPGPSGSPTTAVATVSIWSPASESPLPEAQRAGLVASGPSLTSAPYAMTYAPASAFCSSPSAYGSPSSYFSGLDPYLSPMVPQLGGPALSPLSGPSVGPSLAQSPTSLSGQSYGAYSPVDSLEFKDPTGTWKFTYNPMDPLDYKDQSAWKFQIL
Chain of ELF4 (Q99607 whole entry): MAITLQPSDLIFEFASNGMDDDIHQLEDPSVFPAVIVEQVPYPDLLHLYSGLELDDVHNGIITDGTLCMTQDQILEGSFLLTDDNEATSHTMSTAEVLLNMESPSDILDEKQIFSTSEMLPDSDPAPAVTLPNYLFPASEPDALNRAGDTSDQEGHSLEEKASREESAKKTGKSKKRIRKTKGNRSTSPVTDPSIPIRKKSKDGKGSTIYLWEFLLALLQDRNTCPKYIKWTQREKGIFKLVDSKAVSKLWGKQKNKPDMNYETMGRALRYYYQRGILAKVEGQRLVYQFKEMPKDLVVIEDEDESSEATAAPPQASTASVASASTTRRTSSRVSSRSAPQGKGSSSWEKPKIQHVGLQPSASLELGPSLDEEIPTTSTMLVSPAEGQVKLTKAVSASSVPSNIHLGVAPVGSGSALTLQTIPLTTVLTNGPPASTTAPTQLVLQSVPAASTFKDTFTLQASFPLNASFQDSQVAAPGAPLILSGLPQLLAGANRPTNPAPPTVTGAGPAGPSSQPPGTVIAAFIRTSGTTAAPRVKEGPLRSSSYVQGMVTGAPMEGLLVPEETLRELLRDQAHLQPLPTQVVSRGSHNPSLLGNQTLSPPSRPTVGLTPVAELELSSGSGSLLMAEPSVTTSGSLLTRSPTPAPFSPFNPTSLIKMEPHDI
Chain of ETV6 (P41212 whole entry): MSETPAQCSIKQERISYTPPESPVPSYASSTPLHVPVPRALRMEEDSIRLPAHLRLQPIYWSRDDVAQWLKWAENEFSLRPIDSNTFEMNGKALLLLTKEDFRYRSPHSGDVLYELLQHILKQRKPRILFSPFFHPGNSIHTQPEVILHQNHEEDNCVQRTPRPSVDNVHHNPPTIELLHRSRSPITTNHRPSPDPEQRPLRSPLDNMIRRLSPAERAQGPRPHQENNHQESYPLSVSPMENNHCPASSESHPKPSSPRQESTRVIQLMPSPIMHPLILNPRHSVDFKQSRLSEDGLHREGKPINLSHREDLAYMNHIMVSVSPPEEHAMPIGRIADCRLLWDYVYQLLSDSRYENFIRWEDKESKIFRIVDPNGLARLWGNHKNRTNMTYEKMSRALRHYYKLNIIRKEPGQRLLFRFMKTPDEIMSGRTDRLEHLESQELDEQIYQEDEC
Chain of ETV5 (P41161 whole entry): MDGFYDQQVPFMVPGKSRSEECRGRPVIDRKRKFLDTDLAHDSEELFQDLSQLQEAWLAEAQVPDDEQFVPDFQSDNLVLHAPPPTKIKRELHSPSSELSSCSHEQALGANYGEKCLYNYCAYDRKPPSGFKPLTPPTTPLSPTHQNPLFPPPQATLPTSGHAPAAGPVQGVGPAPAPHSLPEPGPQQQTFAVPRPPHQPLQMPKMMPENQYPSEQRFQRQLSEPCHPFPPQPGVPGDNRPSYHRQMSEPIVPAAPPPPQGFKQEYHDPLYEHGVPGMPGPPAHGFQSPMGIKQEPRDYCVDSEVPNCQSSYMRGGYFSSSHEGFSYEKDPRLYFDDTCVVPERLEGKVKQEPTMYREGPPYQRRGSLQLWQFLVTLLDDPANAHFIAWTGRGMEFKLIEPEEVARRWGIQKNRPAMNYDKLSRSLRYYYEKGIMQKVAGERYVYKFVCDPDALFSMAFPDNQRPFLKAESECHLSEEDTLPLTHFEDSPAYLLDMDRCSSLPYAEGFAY
Chain of ETV1 (P50549 whole entry): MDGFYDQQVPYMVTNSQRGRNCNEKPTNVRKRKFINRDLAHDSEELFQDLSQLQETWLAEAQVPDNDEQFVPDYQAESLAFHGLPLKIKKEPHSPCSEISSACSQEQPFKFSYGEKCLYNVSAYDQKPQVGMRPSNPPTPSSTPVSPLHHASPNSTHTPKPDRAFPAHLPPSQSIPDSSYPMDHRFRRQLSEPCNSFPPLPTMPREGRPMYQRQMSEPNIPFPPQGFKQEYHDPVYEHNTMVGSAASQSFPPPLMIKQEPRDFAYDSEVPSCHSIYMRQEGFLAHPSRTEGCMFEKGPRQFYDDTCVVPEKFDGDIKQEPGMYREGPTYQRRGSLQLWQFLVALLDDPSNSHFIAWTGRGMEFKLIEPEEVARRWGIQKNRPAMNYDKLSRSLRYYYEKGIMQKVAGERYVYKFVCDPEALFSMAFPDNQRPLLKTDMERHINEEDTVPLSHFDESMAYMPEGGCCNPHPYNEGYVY

Consider AAACAT, for which the binding signal was 1.45 fold enrichment (6-mer frequency, TF over GST control) with FEV; 1.57 fold enrichment (6-mer frequency, TF over GST control) with ETV5; 1.48 fold enrichment (6-mer frequency, TF over GST control) in the experiment with HSF1; 1.53 fold enrichment (6-mer frequency, TF over GST control) in the experiment with SPIC; 1.53 fold enrichment (6-mer frequency, TF over GST control) with ELF4; 1.49 fold enrichment (6-mer frequency, TF over GST control) in the experiment with ELK4. The binding signal with ETV2 was 1.53 fold enrichment (6-mer frequency, TF over GST control); with ELF3 it was 1.53 fold enrichment (6-mer frequency, TF over GST control); with CRX, 1.32 fold enrichment (6-mer frequency, TF over GST control); with ETV1, 1.43 fold enrichment (6-mer frequency, TF over GST control); in the experiment with ERF, 1.45 fold enrichment (6-mer frequency, TF over GST control); in the experiment with ETV3L, 1.46 fold enrichment (6-mer frequency, TF over GST control). For the same sequence, the binding signal with ETS2 is 1.48 fold enrichment (6-mer frequency, TF over GST control); in the experiment with SPDEF, 1.51 fold enrichment (6-mer frequency, TF over GST control); with ETV7 it was 1.44 fold enrichment (6-mer frequency, TF over GST control); in the experiment with ELF5, 1.51 fold enrichment (6-mer frequency, TF over GST control); in the experiment with ETV3, 1.48 fold enrichment (6-mer frequency, TF over GST control); with ETV6 it was 1.52 fold enrichment (6-mer frequency, TF over GST control).
